Experimental data from PubChem BioAssay (EPA / NIEHS).
Results filed as inconclusive are left out. The source made the active and inactive calls. How the source made its calls, unless noted: active means hit-call score of the fitted dose curve at least 0.9, where 1 is the maximum; inactive means score below 0.9.

What was measured:
[1] = ATG_TGFb_CIS: Attagene CIS-FACTORIAL HepG2 Assay for human Transforming Growth Factor (TGF) (AID 2282967); settings: HepG2 Attagene CIS TGFb reporter, mRNA transcription; actives raise or lower the signal
Summary of the method: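 Transcript-level reporter readout: HepG2 transfectants, 24 h exposure, RNA to cDNA, reporter-specific PCR, fluorescent primer extension, capillary sizing against ROX standards. Gain- or loss-of-signal relative to DMSO.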

[2] = target: Steroid hormone receptor ERR1 (Homo sapiens) (UniProt P11474); assay: ATG_ERRa_TRANS: Attagene TRANS-FACTORIAL HepG2 Assay for human Estrogen-Related Receptor alpha (ERRa) (AID 2282971; active means hit-call score of the fitted dose curve at least 0.9, where 1 is the maximum); settings: HepG2 Attagene TRANS reporter, ERRa transactivation
Sequence of Steroid hormone receptor ERR1 (Homo sapiens) (P11474 whole entry, looked up, the tested form may be a part): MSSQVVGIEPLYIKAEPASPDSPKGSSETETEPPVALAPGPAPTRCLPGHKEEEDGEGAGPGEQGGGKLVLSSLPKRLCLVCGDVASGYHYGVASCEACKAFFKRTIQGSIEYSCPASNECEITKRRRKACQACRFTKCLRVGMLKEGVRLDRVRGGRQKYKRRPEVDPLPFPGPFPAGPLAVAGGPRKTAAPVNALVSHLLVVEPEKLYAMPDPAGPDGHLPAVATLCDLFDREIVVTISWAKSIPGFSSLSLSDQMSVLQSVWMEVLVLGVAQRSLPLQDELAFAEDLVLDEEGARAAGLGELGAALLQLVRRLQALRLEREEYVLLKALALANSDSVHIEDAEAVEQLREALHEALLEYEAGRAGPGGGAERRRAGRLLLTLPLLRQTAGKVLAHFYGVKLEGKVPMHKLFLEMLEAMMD
Summary of the method: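 Signal gain relative to DMSO for an ERRa-Gal4 chimeric receptor, read as reporter mRNA by RT-PCR/capillary electrophoresis. Human HepG2 liver cells, transient multiplex reporter transfection, 24 h chemical exposure.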

[3] = target: X-box-binding protein 1 (Homo sapiens) (UniProt P17861); assay: ATG_Xbp1_CIS: Attagene CIS-FACTORIAL HepG2 Assay for human X-box Binding Protein 1 (XBP1) (AID 2282972); settings: HepG2 XBP1 cis-element reporter, Attagene multiplex; actives raise or lower the signal
Sequence of X-box-binding protein 1 (Homo sapiens) (P17861 whole entry, looked up): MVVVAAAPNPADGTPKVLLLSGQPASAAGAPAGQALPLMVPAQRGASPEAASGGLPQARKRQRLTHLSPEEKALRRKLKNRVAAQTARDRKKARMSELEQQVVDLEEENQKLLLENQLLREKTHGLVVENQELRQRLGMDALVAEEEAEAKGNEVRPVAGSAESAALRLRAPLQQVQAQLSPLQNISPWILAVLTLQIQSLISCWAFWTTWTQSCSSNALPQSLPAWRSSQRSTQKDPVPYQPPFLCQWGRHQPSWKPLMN
Summary of the method: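 HepG2, transient MRTU transfection (cis-promoter driven), 24 h compound exposure. Total RNA → oligo(dT) RT → PCR → 6-FAM labeling → HpaI cut → CE. Bidirectional fit vs DMSO.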

[4] = ATG_GAL4_TRANS: Attagene TRANS-FACTORIAL HepG2 Assay for GAL4 (Internal Marker) (AID 2282976; active means hit-call score of the fitted dose curve at least 0.9, where 1 is the maximum); settings: HepG2 Attagene TRANS GAL4 internal marker reporter
Summary of the method: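 Liver HepG2 line bearing multiplexed GAL4-UAS reporter constructs; 24 h chemical treatment. Transcripts were quantified as fluorescent fragments on capillary electrophoresis after RT-PCR and HpaI cut, with activity fitted upward from DMSO.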

[5] = target: Oxysterols receptor LXR-alpha (Homo sapiens) (UniProt Q13133); assay: ATG_LXRa_TRANS: Attagene TRANS-FACTORIAL HepG2 Assay for human Liver X Receptor alpha (LXRa) (AID 2282980; active means hit-call score of the fitted dose curve at least 0.9, where 1 is the maximum); settings: HepG2 Attagene TRANS reporter, LXRa transactivation
Summary of the method: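 In this multiplexed TRANS system, compounds act on HepG2 cells carrying GAL4-UAS reporter units and a receptor-GAL4 fusion for 24 h. Induced reporter RNA is amplified, fluorescently labelled and sized by capillary electrophoresis, with DMSO as baseline.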

[6] = ATG_M_06_TRANS: Attagene TRANS-FACTORIAL HepG2 Assay for M06 Transcription Factor (Internal Marker) (AID 2282983; active means hit-call score of the fitted dose curve at least 0.9, where 1 is the maximum;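 further: reporter transcript level by RT-PCR then capillary electrophoresis fluorescence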); settings: HepG2 Attagene TRANS M06 internal marker reporter
Summary of the method: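 Internal-marker background readout from a multiplexed TRANS reporter system in HepG2; 24 h dosing; mRNA induction quantified by RT-PCR plus capillary electrophoresis fluorescence; DMSO as negative control and baseline.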

[7] = target: Nuclear receptor subfamily 4 group A member 2 (Homo sapiens) (UniProt P43354); assay: ATG_NURR1_TRANS: Attagene TRANS-FACTORIAL HepG2 Assay for human Nuclear Receptor Related Protein 1 (NURR1) (AID 2282985; active means hit-call score of the fitted dose curve at least 0.9, where 1 is the maximum); settings: HepG2 Attagene TRANS reporter, mRNA readout
Sequence of Nuclear receptor subfamily 4 group A member 2 (Homo sapiens) (P43354 whole entry, looked up, the tested form may be a part): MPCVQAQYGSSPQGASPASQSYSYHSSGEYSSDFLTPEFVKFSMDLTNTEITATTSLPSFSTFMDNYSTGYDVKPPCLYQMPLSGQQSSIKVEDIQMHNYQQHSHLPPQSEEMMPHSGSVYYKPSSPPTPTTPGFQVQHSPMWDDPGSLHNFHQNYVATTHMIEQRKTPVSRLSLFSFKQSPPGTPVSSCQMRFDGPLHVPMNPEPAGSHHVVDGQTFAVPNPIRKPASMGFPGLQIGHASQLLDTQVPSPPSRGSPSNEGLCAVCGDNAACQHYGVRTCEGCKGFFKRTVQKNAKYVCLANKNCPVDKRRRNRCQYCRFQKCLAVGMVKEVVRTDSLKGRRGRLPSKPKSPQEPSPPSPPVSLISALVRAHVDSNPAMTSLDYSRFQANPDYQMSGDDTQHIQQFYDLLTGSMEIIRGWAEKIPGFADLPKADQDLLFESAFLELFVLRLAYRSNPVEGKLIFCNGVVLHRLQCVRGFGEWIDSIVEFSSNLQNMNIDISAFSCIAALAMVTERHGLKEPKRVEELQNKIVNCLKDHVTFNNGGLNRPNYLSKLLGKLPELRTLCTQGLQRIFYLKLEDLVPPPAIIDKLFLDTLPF
Summary of the method: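 HepG2 cells transiently transfected with NURR1-Gal4 chimera and GAL4-UAS reporter units; after 24 hr compound exposure, reporter mRNA quantified by RT-PCR and capillary electrophoresis; gain of signal fitted against DMSO.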

[8] = target: Transcriptional activator Myb (Homo sapiens) (UniProt P10242); assay: ATG_Myb_CIS: Attagene CIS-FACTORIAL HepG2 Assay for human Myeloblastosis (Myb) Proto-Oncogene Transcription Factor (AID 2282986); settings: HepG2 Attagene CIS-FACTORIAL Myb reporter transcription; actives raise or lower the signal
Sequence of Transcriptional activator Myb (Homo sapiens) (P10242 whole entry, looked up): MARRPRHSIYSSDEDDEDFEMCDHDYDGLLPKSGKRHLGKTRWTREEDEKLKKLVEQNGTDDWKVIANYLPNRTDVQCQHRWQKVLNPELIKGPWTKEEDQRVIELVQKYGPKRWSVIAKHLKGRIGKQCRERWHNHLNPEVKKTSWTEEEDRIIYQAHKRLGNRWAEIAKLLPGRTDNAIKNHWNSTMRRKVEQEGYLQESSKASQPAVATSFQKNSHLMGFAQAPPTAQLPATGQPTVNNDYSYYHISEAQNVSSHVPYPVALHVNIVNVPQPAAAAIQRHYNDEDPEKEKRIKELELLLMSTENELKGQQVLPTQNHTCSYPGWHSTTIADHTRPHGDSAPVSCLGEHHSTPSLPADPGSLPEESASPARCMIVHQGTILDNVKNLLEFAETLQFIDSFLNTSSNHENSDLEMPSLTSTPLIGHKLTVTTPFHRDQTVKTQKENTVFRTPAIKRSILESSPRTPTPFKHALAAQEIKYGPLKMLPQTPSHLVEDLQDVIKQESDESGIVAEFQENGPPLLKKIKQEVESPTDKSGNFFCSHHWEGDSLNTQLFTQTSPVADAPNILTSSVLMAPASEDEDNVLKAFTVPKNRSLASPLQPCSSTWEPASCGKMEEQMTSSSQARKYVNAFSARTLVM
Summary of the method: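 Transiently transfected HepG2 cells carrying a multiplexed cis-promoter reporter set report endogenous Myb activity after 24 h compound exposure. Reporter mRNA is read by RT-PCR with capillary electrophoresis of fluorescent products, fitted bidirectionally against DMSO.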

[9] = target: Nuclear respiratory factor 1 (Homo sapiens) (UniProt Q16656); assay: ATG_NRF1_CIS: Attagene CIS-FACTORIAL HepG2 Assay for human Nuclear Respiratory Factor 1 (NRF1) Orphan Gene (AID 2282987); settings: HepG2 NRF1 cis-element reporter, Attagene multiplex; actives raise or lower the signal
Sequence of Nuclear respiratory factor 1 (Homo sapiens) (Q16656 whole entry, looked up): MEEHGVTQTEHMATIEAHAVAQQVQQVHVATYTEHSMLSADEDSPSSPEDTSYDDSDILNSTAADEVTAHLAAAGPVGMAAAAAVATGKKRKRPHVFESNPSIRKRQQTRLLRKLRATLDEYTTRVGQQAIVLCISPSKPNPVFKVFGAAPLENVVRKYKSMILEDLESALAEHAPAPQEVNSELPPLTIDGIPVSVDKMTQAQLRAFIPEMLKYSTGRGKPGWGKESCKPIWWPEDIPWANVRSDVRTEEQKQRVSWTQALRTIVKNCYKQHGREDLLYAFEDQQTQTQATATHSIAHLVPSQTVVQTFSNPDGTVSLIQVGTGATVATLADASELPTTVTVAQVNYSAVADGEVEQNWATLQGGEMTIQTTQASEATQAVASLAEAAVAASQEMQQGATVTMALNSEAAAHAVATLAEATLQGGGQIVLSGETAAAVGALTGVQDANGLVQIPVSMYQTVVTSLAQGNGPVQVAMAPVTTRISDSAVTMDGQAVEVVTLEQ
Summary of the method: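 HepG2 cells transiently transfected with multiple cis-regulated reporter units, exposed 24 h. Reporter mRNAs measured by RT-PCR, fluorescent labelling, HpaI digestion and capillary electrophoresis; bidirectional fitting against DMSO.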

[10] = ATG_NFI_CIS: Attagene CIS-FACTORIAL HepG2 Assay for human Nuclear Factor I (NFI) (AID 2282989); settings: HepG2 cis-regulatory reporter, NFI response element transcription; actives raise or lower the signal
Summary of the method: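 After transient transfection of HepG2 with cis-promoter reporter constructs and 24 h dosing, RNA is reverse-transcribed, amplified, 6-FAM end-labelled and HpaI-digested before capillary analysis. Bidirectional curve fitting against DMSO.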

[11] = ATG_M_19_TRANS: Attagene TRANS-FACTORIAL HepG2 Assay for M19 Transcription Factor (Internal Marker) (AID 2282974; active means hit-call score of the fitted dose curve at least 0.9, where 1 is the maximum); settings: HepG2 Attagene TRANS-FACTORIAL M19 internal marker reporter
Summary of the method: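 HepG2 transiently transfected with GAL4-UAS multiplex reporter constructs, exposed 24 h; reporter RNA quantified by RT-PCR, 6-FAM labeling, HpaI digestion and capillary electrophoresis; internal background marker fitted upward versus DMSO.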

[12] = target: Glucocorticoid receptor (Homo sapiens) (UniProt P04150); assay: ATG_GR_TRANS: Attagene TRANS-FACTORIAL HepG2 Assay for human Glucocorticoid Receptor (GR) (AID 2282978; active means hit-call score of the fitted dose curve at least 0.9, where 1 is the maximum;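 further: activators score as hits since higher reporter transcript over DMSO is fitted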); settings: HepG2 Attagene TRANS GR reporter, mRNA transcription
Sequence of Glucocorticoid receptor (Homo sapiens) (P04150 whole entry, looked up, the tested form may be a part): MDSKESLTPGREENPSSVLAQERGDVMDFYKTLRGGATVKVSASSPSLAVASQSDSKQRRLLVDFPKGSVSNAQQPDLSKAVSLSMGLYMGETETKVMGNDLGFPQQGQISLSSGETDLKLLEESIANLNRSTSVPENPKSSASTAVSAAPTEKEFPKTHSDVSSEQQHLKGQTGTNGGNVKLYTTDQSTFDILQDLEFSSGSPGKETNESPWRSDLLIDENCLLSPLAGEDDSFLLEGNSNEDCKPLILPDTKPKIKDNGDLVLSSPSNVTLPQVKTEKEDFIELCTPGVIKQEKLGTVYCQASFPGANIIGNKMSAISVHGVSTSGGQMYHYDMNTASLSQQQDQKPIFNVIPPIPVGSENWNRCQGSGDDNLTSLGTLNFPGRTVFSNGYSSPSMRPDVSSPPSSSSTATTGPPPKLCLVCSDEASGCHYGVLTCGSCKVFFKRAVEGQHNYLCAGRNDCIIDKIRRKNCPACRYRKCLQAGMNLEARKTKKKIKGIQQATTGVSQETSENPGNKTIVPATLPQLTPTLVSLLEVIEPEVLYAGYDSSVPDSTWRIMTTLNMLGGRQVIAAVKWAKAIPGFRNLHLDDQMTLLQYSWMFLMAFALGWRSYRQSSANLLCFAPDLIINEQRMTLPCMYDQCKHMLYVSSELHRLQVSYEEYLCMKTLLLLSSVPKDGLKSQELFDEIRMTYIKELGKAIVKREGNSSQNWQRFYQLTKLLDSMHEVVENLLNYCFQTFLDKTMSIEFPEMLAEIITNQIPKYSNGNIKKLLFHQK
Summary of the method: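 HepG2 cells transiently transfected with GAL4-UAS reporter units and exogenous GR-Gal4 chimera, dosed 24 h. Reporter mRNA by RT-PCR, FAM labeling, HpaI digest and capillary electrophoresis; gain-of-signal fit versus DMSO.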

[13] = ATG_M_32_TRANS: Attagene TRANS-FACTORIAL HepG2 Assay for M32 Transcription Factor (Internal Marker) (AID 2282984; active means hit-call score of the fitted dose curve at least 0.9, where 1 is the maximum;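 further: transcript level of a background control reporter unit measured by RT-PCR and capillary electrophoresis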); settings: HepG2 Attagene TRANS M32 internal marker reporter
Summary of the method: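 HepG2 cells transiently transfected with GAL4-UAS reporter units, dosed for 24 hours. Reporter mRNA quantified by RT-PCR, 6-FAM labelling, HpaI digestion and capillary electrophoresis; internal-marker signal fitted upward relative to DMSO.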

[14] = target: Estrogen-related receptor gamma (Homo sapiens) (UniProt P62508); assay: ATG_ERRg_TRANS: Attagene TRANS-FACTORIAL HepG2 Assay for human Estrogen-Related Receptor gamma (ERRg) (AID 2282977; active means hit-call score of the fitted dose curve at least 0.9, where 1 is the maximum;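 further: hits increase reporter signal over DMSO so potencies reflect activators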); settings: HepG2 Attagene TRANS reporter, ERRg transactivation
Sequence of Estrogen-related receptor gamma (Homo sapiens) (P62508 whole entry, looked up, the tested form may be a part): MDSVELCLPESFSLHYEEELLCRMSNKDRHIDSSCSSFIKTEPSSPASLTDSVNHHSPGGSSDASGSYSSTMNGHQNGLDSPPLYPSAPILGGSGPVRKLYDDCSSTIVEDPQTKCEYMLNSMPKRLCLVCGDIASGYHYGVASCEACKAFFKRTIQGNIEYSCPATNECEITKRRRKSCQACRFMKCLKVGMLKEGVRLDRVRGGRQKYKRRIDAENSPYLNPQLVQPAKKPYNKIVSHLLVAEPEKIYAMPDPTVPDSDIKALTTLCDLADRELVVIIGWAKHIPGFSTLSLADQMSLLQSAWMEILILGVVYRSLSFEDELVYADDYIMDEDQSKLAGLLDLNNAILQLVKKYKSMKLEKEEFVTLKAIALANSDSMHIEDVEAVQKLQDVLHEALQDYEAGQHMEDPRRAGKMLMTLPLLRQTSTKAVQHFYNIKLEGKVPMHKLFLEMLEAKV
Summary of the method: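 Transfect HepG2 with multiple GAL4-UAS reporter transcription units; dose chemicals 24 h; isolate RNA, reverse-transcribe with oligo(dT), PCR-amplify, label with 6-FAM, digest with HpaI; size fragments by capillary electrophoresis. DMSO serves as negative control.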

[15] = target: Hepatocyte nuclear factor 4-alpha (Homo sapiens) (UniProt P41235); assay: ATG_HNF4a_TRANS: Attagene TRANS-FACTORIAL HepG2 Assay for human Hepatocyte Nuclear Factor 4 alpha (HNF4a) (AID 2282982; active means hit-call score of the fitted dose curve at least 0.9, where 1 is the maximum); settings: HepG2 HNF4a transactivation reporter, mRNA readout
Sequence of Hepatocyte nuclear factor 4-alpha (Homo sapiens) (P41235 whole entry, looked up, the tested form may be a part): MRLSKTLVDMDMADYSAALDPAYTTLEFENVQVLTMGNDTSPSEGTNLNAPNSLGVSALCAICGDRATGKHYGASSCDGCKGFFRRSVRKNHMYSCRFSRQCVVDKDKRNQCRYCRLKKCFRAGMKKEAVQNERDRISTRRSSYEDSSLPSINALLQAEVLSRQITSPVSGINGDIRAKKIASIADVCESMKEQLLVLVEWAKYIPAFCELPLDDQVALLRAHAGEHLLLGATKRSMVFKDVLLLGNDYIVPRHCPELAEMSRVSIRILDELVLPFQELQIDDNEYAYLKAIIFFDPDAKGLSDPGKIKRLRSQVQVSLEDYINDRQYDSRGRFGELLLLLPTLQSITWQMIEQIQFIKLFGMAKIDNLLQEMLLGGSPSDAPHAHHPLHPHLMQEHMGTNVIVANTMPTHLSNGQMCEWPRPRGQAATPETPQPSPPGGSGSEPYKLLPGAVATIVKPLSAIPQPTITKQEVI
Summary of the method: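 HepG2 cells transiently transfected with HNF4a-Gal4 chimera and GAL4-UAS reporter units, dosed for 24 h. Reporter mRNA measured by RT-PCR, fluorescent primer extension and capillary electrophoresis; gain-of-signal fitted relative to DMSO.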

[16] = target: Oxysterols receptor LXR-beta (Homo sapiens) (UniProt P55055); assay: ATG_LXRb_TRANS: Attagene TRANS-FACTORIAL HepG2 Assay for human Liver X Receptor beta (LXRb) (AID 2282981; active means hit-call score of the fitted dose curve at least 0.9, where 1 is the maximum); settings: HepG2 Attagene TRANS GAL4-LXRb reporter, mRNA
Sequence of Oxysterols receptor LXR-beta (Homo sapiens) (P55055 whole entry, looked up, the tested form may be a part): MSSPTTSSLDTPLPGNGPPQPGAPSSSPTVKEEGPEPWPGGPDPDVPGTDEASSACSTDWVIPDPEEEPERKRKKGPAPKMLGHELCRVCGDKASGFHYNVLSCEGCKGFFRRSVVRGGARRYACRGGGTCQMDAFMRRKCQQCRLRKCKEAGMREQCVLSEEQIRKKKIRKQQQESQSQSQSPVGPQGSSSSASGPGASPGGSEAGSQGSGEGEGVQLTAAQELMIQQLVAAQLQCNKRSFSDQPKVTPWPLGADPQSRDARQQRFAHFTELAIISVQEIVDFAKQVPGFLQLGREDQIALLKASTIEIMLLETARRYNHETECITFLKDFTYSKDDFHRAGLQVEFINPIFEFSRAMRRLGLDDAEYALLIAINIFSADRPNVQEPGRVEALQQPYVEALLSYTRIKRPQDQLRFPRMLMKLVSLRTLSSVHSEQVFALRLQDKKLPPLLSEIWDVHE
Summary of the method: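 HepG2 cells transiently transfected with GAL4-UAS reporter units for chimeric NR-Gal4 proteins, dosed for 24 h. Reporter transcripts measured by RT-PCR and capillary electrophoresis; gain-of-signal fitting relative to DMSO.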

[17] = target: Bile acid receptor (Homo sapiens) (UniProt Q96RI1); assay: ATG_FXR_TRANS: Attagene TRANS-FACTORIAL HepG2 Assay for Farnesoid X Receptor (FXR) (AID 2282979; active means hit-call score of the fitted dose curve at least 0.9, where 1 is the maximum;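 further: hits raise reporter mRNA above DMSO so AC50 marks FXR activation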); settings: HepG2 Attagene TRANS FXR-GAL4 reporter transcription
Summary of the method: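 After 24 h chemical treatment of transfected HepG2 cells, GAL4-UAS reporter transcripts driven by an exogenous FXR-GAL4 fusion were measured by RT-PCR and capillary electrophoresis. Increases over DMSO were fitted.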

Measured: AC50

CC(C)NCC(O)c1ccc(O)c(O)c1 (stereo not given)
not listed: [11] | [12] | [13] | [14] | [15] | [16] | [17]
inactive: all other assays above

CO[C@@H]1COCC[C@@H]1N[C@@H]1CC[C@@](C(=O)N2CCc3ncc(C(F)(F)F)cc3C2)(C(C)C)C1
inactive: [1] | [3] | [11] | [4] | [8] | [9] | [10]

COC(=O)[C@H]1[C@H]2C[C@@H]3c4[nH]c5cc(OC)ccc5c4CCN3C[C@H]2C[C@@H](OC(=O)c2cc(OC)c(OC)c(OC)c2)[C@@H]1OC
inactive: [1] | [3] | [12] | [6] | [13] | [8] | [10]

O=C1c2c(O)cccc2Cc2cccc(O)c21
inactive: [1] | [3] | [4] | [12] | [6] | [7] | [8] | [9] | [10]

CCOCCOCCO
not listed: [5] | [6] | [7] | [13] | [15] | [16] | [17]
inactive: all other assays above

CC(=O)O
inactive: [1] | [3] | [11] | [6] | [7] | [8] | [9] | [10]

CCCCCCCCCCCCCCOS(=O)(=O)O
active: [1] 15.1 µM
inactive: [3] | [12] | [6] | [7] | [8] | [9] | [10]

Cc1occc(=O)c1O
inactive: [1] | [3] | [11] | [4] | [15] | [8] | [9] | [10]

NC=O
not listed: [2] | [4] | [11] | [12] | [13] | [17]
inactive: all other assays above

CCCCCCCCCC[N+](C)(C)[O-]
not listed: [4] | [6] | [7] | [13] | [15] | [17]
inactive: all other assays above

CCCCCCC(CCCCCCCCCCC(=O)OCC(COC(C)=O)OC(C)=O)OC(C)=O (stereo not given)
inactive: [1] | [3] | [12] | [17] | [6] | [8] | [9] | [10]

CN(C)C(=O)NC1(c2ccccc2)CCN(CCC[C@]2(c3ccc(Cl)c(Cl)c3)CCCN(C(=O)c3ccccc3)C2)CC1
active: [3] 4.69 µM | [9] 4.5 µM | [10] 3.32 µM
inactive: [1] | [11] | [17] | [16] | [15] | [8]

C/C=C/c1ccc(OC)cc1
inactive: [1] | [3] | [11] | [15] | [8] | [10]

CC(C)c1cccc(C(C)C)c1
inactive: [1] | [2] | [3] | [11] | [15] | [8] | [9] | [10]
